Counter-ions that a name gives are not always drawn.
System: Clostridium sporogenes DSM 1664
Experiment: growth (OD595) fold change vs plate DMSO controls (fold change (ratio)); higher = more growth
Details: incubation time: 27 h, anaerobic, 37 °C
How it was run: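 Growth is calculated as fold change against the median of the DMSO control wells on each plate. Readings at 595 nm from anaerobic mGAM cultures (96-well, 27 h, 37 °C) were blank-subtracted, background-corrected with 20 µM compound solutions in water, and converted to OD by a calibration factor of 5. Fold changes above 1.5 were recorded as NA, and results are means of 2 biological replicates.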

Compound	growth
CNC(=C[N+](=O)[O-])NCCSCc1ccc(CN(C)C)o1 [Ranitidine hydrochloride] (20 µM)	1.07
C/C(O)=C(\C#N)C(=O)Nc1ccc(C(F)(F)F)cc1 [Teriflunomide] (20 µM)	0.938
Cc1ccsc1/C=C/C1=NCCCN1C [Morantel tartrate] (20 µM)	1.2
CCCCOCCOCCOCc1cc2c(cc1CCC)OCO2 (20 µM)	1.07
CC(C)C(=O)Nc1ccc([N+](=O)[O-])c(C(F)(F)F)c1 [Flutamide] (20 µM)	0.955
N=c1nc(N2CCCCC2)cc(N)n1O [Minoxidil] (20 µM)	0.888
C[C@]12CCC3=C4CCC(=O)C=C4CC[C@H]3[C@@H]1CC[C@@]2(O)CC#N [Dienogest] (20 µM)	0.815
CN(Cc1cnc2nc(N)nc(N)c2n1)c1ccc(C(=O)N[C@@H](CCC(=O)O)C(=O)O)cc1 [Amethopterin] (20 µM)	1.08
NC(=O)C1CO1 (stereo not drawn) [Glycidamide] (20 µM)	0.988
O=C1[C@H]2CCCC[C@H]2C(=O)N1CCCCN1CCN(c2nsc3ccccc23)CC1 [Perospirone hydrochloride] (20 µM)	1.12
C=C1[C@H](CO)[C@@H](O)C[C@@H]1n1cnc2c(=O)[nH]c(N)nc21 [Entecavir] (20 µM)	0.907
O=c1n(CCCN2CCN(c3cccc(Cl)c3)CC2)nc2ccccn12 [Trazodone hydrochloride] (20 µM)	1.09
CC(=O)Nc1nnc(S(N)(=O)=O)s1 [Acetazolamide] (20 µM)	1.04
